Screening results from PubChem.
Sampled rows, rich in hits. Any-hit rate of the full collection: about 3.1%.
FAS TE block = FAS thioesterase domain inhibitors, primary screen, biochemical, fluorescence intensity, uHTS | recombinant FAS-TE, OMFH fluorogenic substrate, fluorescence endpoint | inhibition, % at 15 µM | hit rate 0.67% among 360,000 | Fatty acid synthase (Homo sapiens), P49327 | AID 602261, 2012;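 active = compounds whose normalised, plate-corrected inhibition of enzyme fluorescence in the single-dose primary screen is 50% or more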;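 also: 0% = DMSO with enzyme and 100% = substrate without enzyme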
Target sequence (P49327 whole entry, looked up, the tested form may be a part): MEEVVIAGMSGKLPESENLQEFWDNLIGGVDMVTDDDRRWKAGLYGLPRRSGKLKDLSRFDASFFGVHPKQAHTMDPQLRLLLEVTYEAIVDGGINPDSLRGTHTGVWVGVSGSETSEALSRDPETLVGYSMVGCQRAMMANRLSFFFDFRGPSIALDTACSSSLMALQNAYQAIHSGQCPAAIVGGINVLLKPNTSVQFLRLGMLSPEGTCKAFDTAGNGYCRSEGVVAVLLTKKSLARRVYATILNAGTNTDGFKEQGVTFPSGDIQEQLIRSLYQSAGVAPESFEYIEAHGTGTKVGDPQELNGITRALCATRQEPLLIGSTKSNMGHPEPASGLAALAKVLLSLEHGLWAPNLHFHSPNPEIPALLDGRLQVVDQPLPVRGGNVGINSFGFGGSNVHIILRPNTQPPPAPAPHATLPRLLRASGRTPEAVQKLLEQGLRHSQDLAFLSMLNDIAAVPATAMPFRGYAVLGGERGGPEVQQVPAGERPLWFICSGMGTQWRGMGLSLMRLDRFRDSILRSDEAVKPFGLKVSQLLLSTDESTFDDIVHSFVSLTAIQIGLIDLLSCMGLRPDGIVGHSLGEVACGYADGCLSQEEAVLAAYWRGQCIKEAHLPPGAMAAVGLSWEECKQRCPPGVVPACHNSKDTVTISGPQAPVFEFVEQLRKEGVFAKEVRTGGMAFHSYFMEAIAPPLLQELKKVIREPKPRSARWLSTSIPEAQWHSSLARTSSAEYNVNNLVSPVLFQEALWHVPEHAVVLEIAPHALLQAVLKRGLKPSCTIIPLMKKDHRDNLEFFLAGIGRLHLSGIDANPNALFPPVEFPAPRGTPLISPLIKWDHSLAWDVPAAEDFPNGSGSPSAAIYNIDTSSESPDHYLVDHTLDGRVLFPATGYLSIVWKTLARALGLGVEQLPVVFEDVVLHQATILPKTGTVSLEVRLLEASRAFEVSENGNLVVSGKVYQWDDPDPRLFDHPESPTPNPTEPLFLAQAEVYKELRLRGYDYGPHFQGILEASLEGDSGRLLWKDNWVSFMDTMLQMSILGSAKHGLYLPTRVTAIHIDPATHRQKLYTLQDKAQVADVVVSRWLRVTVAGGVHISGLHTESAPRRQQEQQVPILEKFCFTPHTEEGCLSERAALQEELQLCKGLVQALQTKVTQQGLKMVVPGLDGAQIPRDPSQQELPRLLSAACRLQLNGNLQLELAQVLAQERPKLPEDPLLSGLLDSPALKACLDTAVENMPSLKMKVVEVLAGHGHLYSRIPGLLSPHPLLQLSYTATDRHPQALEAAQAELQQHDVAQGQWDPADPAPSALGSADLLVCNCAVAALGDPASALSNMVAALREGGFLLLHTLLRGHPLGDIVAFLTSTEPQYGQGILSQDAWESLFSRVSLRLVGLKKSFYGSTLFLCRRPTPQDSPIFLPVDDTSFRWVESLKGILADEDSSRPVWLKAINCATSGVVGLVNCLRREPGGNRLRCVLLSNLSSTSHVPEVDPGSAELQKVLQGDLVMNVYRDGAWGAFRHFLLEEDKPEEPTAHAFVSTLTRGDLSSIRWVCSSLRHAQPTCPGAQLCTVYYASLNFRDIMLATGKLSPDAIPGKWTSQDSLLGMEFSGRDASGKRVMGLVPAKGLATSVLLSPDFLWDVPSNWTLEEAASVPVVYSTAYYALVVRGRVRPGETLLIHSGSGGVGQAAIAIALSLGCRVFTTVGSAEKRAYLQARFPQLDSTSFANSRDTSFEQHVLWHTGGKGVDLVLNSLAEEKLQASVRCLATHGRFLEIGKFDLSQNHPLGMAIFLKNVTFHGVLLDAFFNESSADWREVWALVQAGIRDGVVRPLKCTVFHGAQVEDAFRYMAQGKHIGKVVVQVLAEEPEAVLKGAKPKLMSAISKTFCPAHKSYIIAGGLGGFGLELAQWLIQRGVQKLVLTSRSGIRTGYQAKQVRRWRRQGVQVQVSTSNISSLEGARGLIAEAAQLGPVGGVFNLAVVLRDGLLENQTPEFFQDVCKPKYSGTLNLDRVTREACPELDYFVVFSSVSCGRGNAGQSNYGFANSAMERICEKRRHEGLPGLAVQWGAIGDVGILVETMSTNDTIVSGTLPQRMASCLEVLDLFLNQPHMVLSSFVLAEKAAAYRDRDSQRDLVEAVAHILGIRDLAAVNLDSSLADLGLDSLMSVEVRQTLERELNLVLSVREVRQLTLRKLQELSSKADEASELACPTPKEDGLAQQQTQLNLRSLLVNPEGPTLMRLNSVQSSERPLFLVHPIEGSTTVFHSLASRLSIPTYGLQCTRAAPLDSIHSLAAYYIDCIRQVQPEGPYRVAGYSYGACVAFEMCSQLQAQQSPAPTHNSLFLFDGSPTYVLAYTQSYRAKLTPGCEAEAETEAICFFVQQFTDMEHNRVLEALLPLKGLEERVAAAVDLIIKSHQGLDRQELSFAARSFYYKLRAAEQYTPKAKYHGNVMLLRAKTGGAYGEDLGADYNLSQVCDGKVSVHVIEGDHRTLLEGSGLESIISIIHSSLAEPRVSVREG
SUMO Mot1 rescue = yeast Mot1-301 growth rescue at high temperature, primary screen, SUMOylation pathway inhibitor project, S. cerevisiae, ATP luminescence, 38.5C. hit rate 1% among 320,000. growth rescue, % at 18.8 µM. AID 2716, 2010. S. cerevisiae Mot1-301 growth rescue; percent above DMSO median, 100 means doubled;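 active = every valid replicate shows activation above 250% relative to neutral control wells; inactive = the rest, any valid replicate at or below 250%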;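 also: OY570 slx delta 5 strain wells were the positive control but not used for scaling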
ATG4B inhibitor = ATG4B protease inhibitors, primary screen, biochemical, fluorescence, uHTS; Cysteine protease ATG4B (Homo sapiens), Q9Y4P1; ATG4B cleavage of LC3-PLA2, NBD-HPC fluorescence, 1 h; inhibition, % at 8.33 µM; hit rate 0.51% among 340,000; in the data active = inhibition above about 40%
Calb FLC = C. albicans growth inhibition with fluconazole, primary screen, CaCi-2 strain, Alamar Blue fluorescence; AID 1979, 2009; hit rate 0.57% among 300,000; C. albicans CaCi-2 (fluconazole-resistant clinical isolate) + fluconazole, 48 h; growth inhibition, % (no concentration beside the values);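 active = growth inhibition above about 58% in most replicates, limit read from the data, passing the limit was not always enough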;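 also: all wells also contain fluconazole at 8 µg/ml as a sub-toxic cotreatment; 0% = median of DMSO wells and 100% = median of geldanamycin control wells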
NadD block = inhibitors of S. aureus NadD, primary screen, biochemical, colorimetric, uHTS; Nicotinate-nucleotide adenylyltransferase NadD (Staphylococcus aureus N315); purified NadD enzyme, colorimetric absorbance read-out; inhibition, % at 20 µM; hit rate 0.78% among 360,000; AID 602399, 2012; in the data active = inhibition above about 26%
Numbers without * were called inactive.

`Cc1cccc(CS(=O)(=O)c2nnc([C@H](Cc3ccccc3)NC(=O)OC(C)(C)C)o2)c1` gave FAS TE block 56.6*, SUMO Mot1 rescue 166.5, ATG4B inhibitor -0.8, Calb FLC -15.7 and NadD block 2.9.
COc1ccc(N(C(=O)c2ccncc2)S(=O)(=O)c2ccccc2)cc1 was read as FAS TE block -2.5, SUMO Mot1 rescue 37.7, ATG4B inhibitor -2.8, Calb FLC -10.2 and NadD block 0.4.
For Nc1cc(=O)[nH]c(SCC(=O)NNC(=O)Cc2ccccc2)n1 the results were FAS TE block 0.3, SUMO Mot1 rescue 333.3*, ATG4B inhibitor -7.6, Calb FLC -4.6 and NadD block -1.6.
Screening Cn1c(CC(=O)Nc2ccccc2F)nnc1SCC(=O)N1CCOCC1 returned FAS TE block -7.3, SUMO Mot1 rescue -13.3, ATG4B inhibitor 4.4, Calb FLC 3.2 and NadD block 3.2.
O=C1CCCCC(=O)[C@H](O)C[C@H](COCc2ccccc2)O1 was read as FAS TE block -11.9 and NadD block -5.8.
`O=C(O)CCCN1C(=O)/C(=C/C=C/c2ccco2)SC1=S` gave FAS TE block 1.8, SUMO Mot1 rescue -8.0, ATG4B inhibitor 52.2*, Calb FLC 13.3 and NadD block 0.6.
For CC(C)Oc1ccc(C(=O)N/N=C/c2ccc(-c3ccc(S(=O)(=O)Nc4ncccn4)cc3)o2)cc1 the results were FAS TE block -1.9, ATG4B inhibitor 2.9, Calb FLC -5.6 and NadD block 35.1*.
`Cc1cn([C@H]2C[C@H](O)[C@@H](CCC(=O)NCC(c3ccccc3)c3ccccc3)O2)c(=O)[nH]c1=O` gave FAS TE block -6.9 and NadD block -1.6.
Screening CCCN(CC(=O)Nc1ccccc1OC)C(=O)c1cc(-c2ccccc2)nn1-c1ccccc1 returned FAS TE block 31.5, SUMO Mot1 rescue 225.0, ATG4B inhibitor 7.6 and NadD block 5.9.
Screening Cc1cccc2cc(/C=C3\N=C(c4ccccc4)OC3=O)c(N3CCOCC3)nc12 returned FAS TE block -28.4, SUMO Mot1 rescue -5.8, ATG4B inhibitor -3.7, Calb FLC -0.8 and NadD block 32.0*.
COc1cccc(C(c2c(NC(=O)c3ccco3)sc(C)c2C)N2CCOCC2)c1 (configuration not stated) was read as FAS TE block 28.5, ATG4B inhibitor -7.2 and NadD block 1.3.
`O=C(Cc1ccccc1[N+](=O)[O-])OCC(=O)N1CCN(c2ccccc2)CC1` gave FAS TE block -7.0, SUMO Mot1 rescue 5.0, ATG4B inhibitor 6.2, Calb FLC -5.2 and NadD block 2.2.
For COc1ccc([C@H]2CC(=O)C=C(c3cccc4c3Oc3ccccc3S4)C2)cc1OC the results were FAS TE block 25.3, SUMO Mot1 rescue -16.4, ATG4B inhibitor -6.9 and NadD block -5.2.
Screening CC(C)[C@H](NC(=O)N1c2ccccc2NC(=O)[C@@H]1C(C)C)C(=O)N[C@@H](C(=O)O)c1ccccc1 returned FAS TE block -1.6, SUMO Mot1 rescue 910.4*, ATG4B inhibitor -25.7, Calb FLC -4.7 and NadD block 1.5.
Screening COc1ccc(/C=N/Nc2nc(Nc3ccccc3)nc(N3CCCCC3)n2)cc1OC returned FAS TE block 22.8, SUMO Mot1 rescue 4.1, ATG4B inhibitor -19.3, Calb FLC 18.2 and NadD block 5.5.
Screening O=C(/C=C/c1ccccc1)Nn1c(-c2cccs2)nc2ccccc2c1=O returned FAS TE block 24.8, SUMO Mot1 rescue 3.2, ATG4B inhibitor 7.7, Calb FLC 94.8* and NadD block 1.5.
Cc1cc(S(=O)(=O)c2ccc([N+](=O)[O-])cn2)ccc1Br was read as FAS TE block 37.8, SUMO Mot1 rescue 379.2*, ATG4B inhibitor 1.5, Calb FLC -32.0 and NadD block -0.5.
Screening O=[N+]([O-])c1cccc(/C=N/Nc2nnc(-c3ccccc3)c(-c3ccccc3)n2)c1 returned FAS TE block -8.2, SUMO Mot1 rescue -5.6, ATG4B inhibitor 6.8, Calb FLC 2.2 and NadD block 27.1.
